# Bioassay records: PubChem, National Center for Advancing Translational Sciences (NCATS)
# Many of the other results were omitted from the sample, so hits are more common in it than they were.
# Pf Dd2 growth: Plasmodium falciparum Dd2 growth inhibition; AID 1347417; P. falciparum Dd2 growth, SYBR Green, 72 h; Potency, µM (doses to about 28.9 µM), actives largely listed as inhibitors; 120,000 compounds, 4.3% hits; active = well fitted inhibition curve with a large enough effect; also: nearly all actives have a fitted effect of over 65% in size
#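 Infected erythrocytes (Dd2, 0.3% parasitemia, 2.5% hematocrit final) are added to compound in RPMI-1640/Albumax II medium, grown 72 h at 37C in low oxygen, then lysed with saponin/Triton-X containing SYBR Green and read by fluorescence.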
# Numbers stand for hits; – = inactive; ! = a repeat was not active.
SMILES,Pf Dd2 growth
CC(=O)Nc1ccc(CN2CCC3(CC2)COc2ccccc2NC3=O)cc1,–
COc1cccc(CNC(=O)[C@@H]2C[C@@H](O)CN2C2CCN(C(=O)c3cccnc3)CC2)c1,–
Cc1ccc(Cc2c(C)nc3nc(SCC(=O)NC(C)c4ccccc4)nn3c2C)cc1 (centres undefined),–
Cc1nc2c(-c3ccc(F)cc3)c(C)nn2c(C)c1CCC(=O)NCc1ccc(F)cc1,–
COCC(=O)Nc1ccc(-c2noc([C@@H]3CCCN3Cc3ncc[nH]3)n2)cn1,–
COc1ccc(CNCCC(c2ccc3c(c2)OCO3)c2ccccc2OC)cc1 (centres undefined),5µM
Cc1nc(-c2ccc(F)cc2)n(CC(=O)Nc2ccc(F)cc2)c(=O)c1CCO,–
CC(C)C[C@@H]1N[C@H](C(=O)NCCCn2ccnc2)Cc2c[nH]c3cccc1c23,8.9µM
OCCCn1cnc(-c2ccccc2)c1-c1ccc(-c2ccn[nH]2)o1,–
Cc1ccc2c(c1)c(=O)c(C(=O)c1ccccc1)cn2Cc1ccccc1F,12.6µM
COCc1cc(=O)n(CC(=O)Nc2cccc(Br)c2)c(N2CCOCC2)n1,–
CCn1cc(S(=O)(=O)c2cccc(C)c2)c(=O)c2cc(F)c(N3CCCCC3C)cc21 (centres undefined),–
CCn1nccc1C(=O)N1CCCC(c2nnnn2-c2ccccc2)C1 (centres undefined),–
CC(=O)Nc1ccc(CN2CCCCC23Cc2ccccc2CNC3=O)cc1 (centres undefined),–
CCOc1cc(=O)n2c(c1C(=O)Nc1ccc(F)cc1Cl)CCCC2,–
COCc1cc(C[C@@H]2C[C@H](NC3CCC3)C2(C)C)no1,–
CCCOc1ccc(/C=C/C(=O)Nc2sc3c(c2C(=O)OCC)CCC(C)C3)cc1OC (centres undefined),–
O=C(NC1CC1)c1ccc2c(c1)OCCN(c1cccc(OC(F)(F)F)c1)C2,3.5µM
O=C(NCc1ccc(F)cc1)c1cc(-c2cnccc2Cl)c2cccn2n1,8.9µM
OC1(CN2CCCN(c3nc4ccccc4s3)CC2)CNCCOC1 (centres undefined),8.91µM
CC(C)(C)NC(=O)N1CCCCCNC(=O)CC1c1ccccc1 (centres undefined),–
COCCNC(=O)Cc1csc2nc(C)c(-c3cc(C)n(-c4ccccc4F)n3)c(=O)n12,–
CCN1CCSc2ccc(C(=O)NCc3ccc(OC)cc3)cc21,–
Cc1ccccc1-c1cc(O)c2c(c1)CN(Cc1ccoc1)CCO2,11.2µM
CCCn1c2ccccc2c2cnn(CC(=O)N3CCN(c4ccccc4F)CC3)c(=O)c21,–
SMILES,Pf Dd2 growth
Cn1ccnc1C(=O)N1CCC(Oc2cccc(F)c2)C1 (centres undefined),7.94µM
CCN(C(=O)c1nn(-c2ccc(OC)c(Cl)c2)c(=O)c2c1c1ccccc1n2C)c1cc(OC)ccc1OC,7.9µM
CCOc1ccc(NC(=O)N2CCc3cc(OC)c(OC)cc3C2CNC(C)=O)cc1 (centres undefined),–
CCOc1ccc(C(=O)Nc2ccc3nc(N(CC)CC)cc(C)c3c2)cc1,–
Cc1ncsc1CN1C[C@@H]2C(=O)N(CCCN3CCCC3=O)C(=O)[C@@H]2C1,–
O=C(CCc1cc2n(n1)CCCNC2)Nc1ccc(-n2cncn2)cc1,–
CN1CCOc2c(C(=O)NCCN3CCNC3=O)cc(-c3ccc(O)c(F)c3)cc21,–
COCCCNc1ncnc2onc(-c3ccc(F)cc3)c12,–
O=C(c1cc(F)ccc1F)N1CCN(C(=O)c2nnn3c2COC(c2ccccc2)C3)CC1 (centres undefined),–
COc1ccc(NC(=O)C2=NO[C@@H]3CN(Cc4ccc(F)cc4)C[C@H]23)cc1,–
O=C1CC(c2ccccc2)N(C(=O)CNC(=O)c2ccccn2)CCCCCCN1 (centres undefined),–
COc1ccccc1C(=O)Nc1sc(Nc2ccccc2)nc1C(N)=O,–
COc1ccc(CNC(=O)C(=O)NCC(c2ccc3c(c2)OCO3)N2CCOCC2)cc1 (centres undefined),–
O=C(CCNC(=O)c1cnccn1)NC1CCCc2c1[nH]c1ccc(F)cc21 (centres undefined),–
CCCN1CCN(C(=O)Cn2nc(C)c3sc(-c4ccccc4)nc3c2=O)CC1,–
CC1=C[C@@H](CNC(=O)Cn2cnnn2)[C@H](C(C)C)C[C@H]1Cc1nc2ccccc2n1C,10µM
COc1ccc(Br)c(C(=O)N[C@@H]2C=C(C(=O)N[C@H](CC(C)C)C(N)=O)C[C@@H](O)[C@@H]2O)c1,–
Cc1cc(OCCn2cc(C(=O)c3ccco3)c3ccccc32)ccc1Cl,1.12µM
COc1cc2nc(NCc3ccccc3)n3nc(-c4ccccc4)nc3c2cc1OC,0.32µM
COc1ccc(C(=O)N2CCCC(c3nc(-c4ccccc4)no3)CCNC(=O)CC2)cc1 (centres undefined),–
COc1cc(C2c3c(oc4ccccc4c3=O)C(=O)N2Cc2ccccc2Cl)ccc1O (centres undefined),–
O=C1CC(c2ccccc2)N(C(=O)C2CCCCC2)CCCCCCN1 (centres undefined),–
CC(C)(C)c1cc(C[C@H]2CNCC[C@H]2CC(=O)N2CCC(Cc3ccccc3)CC2)no1,7.9µM
CC(C)n1cc2cc(C(=O)NCc3cccnc3)sc2c1,–
COc1cccc(-c2nc3cnccn3c2NCCC(=O)NC2CCCCCC2)c1,–
SMILES,Pf Dd2 growth
COc1ccc(CNC(=O)N2C[C@@H](Oc3ccccc3)C[C@@H]2C(=O)N2CCOCC2)cc1,–
O=[S+]([O-])(Nc1nncs1)c1ccc2c(c1)OCCN(Cc1cncc(F)c1)C2,–
COc1ccc(CC(=O)N2[C@@H]3CC[C@H]2CC(NC(=O)c2ccncc2)C3)cc1Cl (some centres undefined),–
CNC(=O)c1c(NC(=O)Cc2coc3ccc(OC)cc23)sc2c1CCCC2,–
CC(C)(C)n1nnnc1C1CC2(CCOCC2)C(=O)N1Cc1ccco1 (centres undefined),–
COc1ccc(-c2nn(-c3ccccc3)cc2C(=O)Nc2ccccc2OC)cc1,–
CCCCOC(=O)C1=CN(Cc2ccccc2)S(=O)(=O)N=C1C,–
Cc1ccccc1-c1nccn2c(C3CN(Cc4ccc(O)cc4)C3)ncc12,11.2µM
CN1CCCN(C(=O)C2CCOCC2)c2ccccc21,–
COc1ccc(C(=O)NCC(c2ccc(N(C)C)cc2)N2CCOCC2)cc1 (centres undefined),–
CN(Cc1cccc(-c2nn[nH]n2)c1)c1cc(C2CC(N)C2)ncn1 (centres undefined),–
COC(C(=O)N1CC(=O)N(Cc2cccnc2)CC(OCc2ccccc2)C1)c1ccccc1 (centres undefined),–
CCc1ccc(NC(=O)Cn2nnc(C(=O)NCc3ccc(C)cc3)c2N)cc1,–
Cc1ccccc1NC(=O)Cn1c(=O)n(CCCC(=O)NCc2ccc3c(c2)OCO3)c(=O)c2ccccc21,–
Cc1nn(CC(=O)NC2CCCCC2)c(=O)c2nc(C(C)C)sc12,–
O=C(Cn1c(=O)n(-c2ccccc2)c(=O)c2ccc(C(=O)NCc3ccc4c(c3)OCO4)cc21)Nc1ccc(Br)cc1F,8.9µM
COCC[C@]1(O)CCN(C(=O)CCc2nc(-c3ccco3)no2)C[C@H]1C,–
